Screens from PubChem BioAssay.
Compounds with a hit are over-represented: about 1.6% of the library has one in this group of screens.
KCNQ2 inh: inhibitors of rat KCNQ2 potassium channel. 310,000 compounds, 1.1% hits. AID 2156. CHO-K1 KCNQ2, FluxOR thallium flux, 20 min; active compounds read low. B-score at 10 µM. O88943;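 active = fluorescence ratio B-score at most minus 3 library SDs, with starting brightness B-score within 2 library SDs, cut at about -5.5 in these data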
Target sequence (O88943 whole entry, looked up): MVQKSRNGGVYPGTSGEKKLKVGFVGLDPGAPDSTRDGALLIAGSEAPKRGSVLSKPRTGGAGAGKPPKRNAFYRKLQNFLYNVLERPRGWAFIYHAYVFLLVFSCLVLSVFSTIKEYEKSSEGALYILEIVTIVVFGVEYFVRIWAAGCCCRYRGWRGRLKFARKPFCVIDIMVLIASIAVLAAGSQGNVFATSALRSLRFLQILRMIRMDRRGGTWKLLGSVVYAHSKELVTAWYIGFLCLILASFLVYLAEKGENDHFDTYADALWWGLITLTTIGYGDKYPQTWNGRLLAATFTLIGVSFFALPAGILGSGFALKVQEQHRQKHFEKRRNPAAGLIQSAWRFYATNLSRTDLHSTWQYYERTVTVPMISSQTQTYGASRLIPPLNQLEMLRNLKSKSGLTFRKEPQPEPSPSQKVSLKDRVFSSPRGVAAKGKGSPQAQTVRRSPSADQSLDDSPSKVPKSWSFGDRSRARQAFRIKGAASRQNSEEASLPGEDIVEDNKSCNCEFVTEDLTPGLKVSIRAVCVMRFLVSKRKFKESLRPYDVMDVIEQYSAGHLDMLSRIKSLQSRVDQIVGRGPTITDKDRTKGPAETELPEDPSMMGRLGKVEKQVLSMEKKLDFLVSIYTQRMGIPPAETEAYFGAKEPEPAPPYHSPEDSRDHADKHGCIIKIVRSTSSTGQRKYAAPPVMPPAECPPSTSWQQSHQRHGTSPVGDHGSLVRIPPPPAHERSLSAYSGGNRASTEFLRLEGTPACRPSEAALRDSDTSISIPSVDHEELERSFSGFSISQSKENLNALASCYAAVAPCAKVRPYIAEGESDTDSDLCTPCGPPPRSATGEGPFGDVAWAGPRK
KCNQ2 pot: enhances the rat KCNQ2 potassium channel | O88943 | CHO-K1 KCNQ2, FluxOR thallium flux fluorescence; active compounds read high | B-score at 10 µM | 310,000 compounds, 0.54% hits | AID 2239;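 active = fluorescence ratio B-score at least 3 SD of library B-scores, with initial fluorescence B-score within 3 of them, cut at about 5.3 in these data; same plate scores as AID 2156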;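 note: B-score of peak minus minimum over baseline fluorescence ratio after K+ and Tl+ stimulus; positive B-score means potentiation of KCNQ2 with more thallium influx and brighter signal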
* marks the source's active call; other numbers are inactive results.

Results for CCn1nc(C)cc1C(=O)N1CCCC(C(=O)c2ccccc2SC)C1 (configuration not stated) ?
KCNQ2 inh: inactive; KCNQ2 pot: 2

What do the screens show for `CCCSc1nc(N2CCOCC2)c2c(c1C#N)CC(C)(C)SC2`?
KCNQ2 inh: inactive; KCNQ2 pot: 1.1

How did COc1ccccc1NC(=O)CNC(c1ccccc1)c1ccccc1 do in these assays?
KCNQ2 inh: -6.1*; KCNQ2 pot: -6.1

What do the screens show for `CC1(C)CC(=O)c2c(nn(-c3ccccc3)c2-c2ccncc2)C1`?
KCNQ2 inh: inactive; KCNQ2 pot: 0.66

Results for Nc1ccc2nc(-c3ccc(Cl)cc3)[nH]c2c1 ?
KCNQ2 inh: inactive; KCNQ2 pot: 0.01

How did COc1ccc([C@H]2[C@H](C(=O)C(C)(C)C)N3N=Cc4ccccc4C3[C@]23N=C(c2ccccc2)OC3=O)cc1 (some centres not stated) do in these assays?
KCNQ2 inh: -9.5*; KCNQ2 pot: -9.5

What do the screens show for `COC(=O)c1ccc(NC(=O)C(=O)N2CCN(C(=S)NCCc3ccccc3)CC2)cc1`?
KCNQ2 inh: inactive; KCNQ2 pot: 0.7

Results for Cc1oc(-c2cccc(F)c2)nc1CN1CCCCC1CCn1cccn1 (configuration not stated) ?
KCNQ2 inh: inactive; KCNQ2 pot: 0.04

How did CCOC(=O)C(=CNc1ccc(S(N)(=O)=O)cc1)C(=O)OCC do in these assays?
KCNQ2 inh: inactive

How did O=c1c2c(-c3cccs3)csc2ncn1/N=C/c1ccc(OC(F)F)cc1 do in these assays?
KCNQ2 inh: -7.4*; KCNQ2 pot: -7.4

How did CN(C)c1ccc(/C=C/c2nc3ccccc3c(=O)n2CCO)cc1 do in these assays?
KCNQ2 inh: -6*; KCNQ2 pot: -6

How did CCc1ccc(C(C)NC(=S)NCc2ccc(F)cc2)cc1 (configuration not stated) do in these assays?
KCNQ2 inh: inactive; KCNQ2 pot: 4.6

How did CC(=O)c1ccc(Nc2cc(C)nc3c(C)cccc23)cc1 do in these assays?
KCNQ2 inh: inactive

Results for O=C(CCCN1C(=O)/C(=C/c2ccc3c(c2)OCO3)SC1=S)Nc1cccc(C(=O)O)c1 ?
KCNQ2 inh: inactive

What do the screens show for `Cc1cc(C(C)(C)C)oc1C(=O)N(CC(=O)NC1CCCC1)c1ccc(F)cc1`?
KCNQ2 inh: inactive

Results for Cc1cccc(-c2nnc(SCc3ccccc3)o2)c1 ?
KCNQ2 inh: inactive

What do the screens show for `O=C1c2ccccc2C(Nc2cccnc2)N1Cc1ccccc1` (configuration not stated)?
KCNQ2 inh: inactive

What do the screens show for `O=C(Nn1c(-c2ccccc2)nc2ccccc2c1=O)c1ccco1`?
KCNQ2 inh: inactive; KCNQ2 pot: 0.08

How did CC1CCCN(S(=O)(=O)c2csc(C(N)=O)c2)C1 (configuration not stated) do in these assays?
KCNQ2 inh: inactive; KCNQ2 pot: 0.24

How did COc1cc(CNCCO)cc(Br)c1OCc1ccccc1Cl do in these assays?
KCNQ2 inh: inactive

How did O=C(/C=C/c1ccc2c(c1)OCO2)NCCSCc1ccc(Cl)cc1Cl do in these assays?
KCNQ2 inh: -7.8*; KCNQ2 pot: -7.8

How did Cc1cc(NC(=O)COC(=O)[C@H](Cc2c[nH]c3ccccc23)NC(=O)c2ccc(F)cc2)no1 do in these assays?
KCNQ2 inh: -7.2*; KCNQ2 pot: -7.2

Results for CCOc1ccccc1CNn1cnnc1 ?
KCNQ2 inh: inactive; KCNQ2 pot: 1.5

What do the screens show for `CSc1ccc(-c2sc(Nc3cccc4ccccc34)n[n+]2-c2ccccc2)cc1`?
KCNQ2 inh: -5.6*; KCNQ2 pot: -5.6

How did CCOC(=O)c1cc(-c2ccco2)nc2c1c(C)nn2-c1ccccc1 do in these assays?
KCNQ2 inh: -6*; KCNQ2 pot: -6

How did Cc1ccc(NC(=O)c2ccc(CSc3ccccn3)cc2)c(O)c1 do in these assays?
KCNQ2 inh: inactive; KCNQ2 pot: 0.1

Results for O=C(NC1CC1)C1CCC(=O)N1C1CCCC1 (configuration not stated) ?
KCNQ2 inh: inactive; KCNQ2 pot: 0.92

What do the screens show for `COc1ccccc1CNC(=O)[C@H](NC(=O)C1CCN(C(=O)[C@@H](N)CCSC)CC1)C(C)C`?
KCNQ2 inh: inactive

How did COCC1CCN(C(=O)c2cc(COc3ccc4c(c3)CCCC4)on2)C1 (configuration not stated) do in these assays?
KCNQ2 inh: inactive; KCNQ2 pot: 0.7

How did COc1cccc(N2CCN(c3ncnc4c3[nH]c3ccc(F)cc34)CC2C)c1 (configuration not stated) do in these assays?
KCNQ2 inh: -11*; KCNQ2 pot: -11

How did COc1cccc(NC(=O)c2cccc(C(=O)Nc3cccc(OC)c3)c2)c1 do in these assays?
KCNQ2 inh: inactive; KCNQ2 pot: 0.78

Results for CCc1ccc(S(=O)(=O)/N=C2\C=C(Nc3cccc(C(=O)O)c3)C(=O)c3ccccc32)cc1 ?
KCNQ2 inh: inactive; KCNQ2 pot: 1.2

How did COc1ccc(C(=O)COc2ccc3c(C)cc(=O)oc3c2)cc1 do in these assays?
KCNQ2 inh: inactive; KCNQ2 pot: 0.38

How did CCOC(=O)c1cccc(NC(=O)CSc2nnc(COc3ccccc3)n2CC)c1 do in these assays?
KCNQ2 inh: inactive

How did NC(N)=N/N=C/c1ccccc1 do in these assays?
KCNQ2 inh: inactive

What do the screens show for `Cc1nn2c(SCC(=O)c3cccs3)cc(C(C)(C)C)nc2c1-c1ccccc1`?
KCNQ2 inh: inactive; KCNQ2 pot: 20*

What do the screens show for `COC(=O)C(NS(=O)(=O)c1ccccc1Cl)c1ccccc1` (configuration not stated)?
KCNQ2 inh: inactive; KCNQ2 pot: 1.6

How did COC(=O)N(NC(=O)C(O)(c1ccccc1)c1ccccc1)c1ccc(C)cc1 do in these assays?
KCNQ2 inh: -5.9*; KCNQ2 pot: -5.9

Results for Cc1ccc(S(=O)(=O)N(CC(=O)N2CCN(c3ccc(F)cc3)CC2)C2CCCCC2)cc1 ?
KCNQ2 inh: inactive

Results for CCC1(c2ccc(Cl)cc2)NC(=S)N(c2ccccc2)N1 (configuration not stated) ?
KCNQ2 inh: inactive; KCNQ2 pot: 11*

How did O=C(Oc1ccc(Br)cc1C(=O)/C=C/c1ccccc1F)c1ccco1 do in these assays?
KCNQ2 inh: -7.2*; KCNQ2 pot: -7.2

What do the screens show for `CC12CCC(C(=O)NC3CCCC3)(CC1=O)C2(C)C` (configuration not stated)?
KCNQ2 inh: inactive; KCNQ2 pot: 0.06

What do the screens show for `C=C(C)CSC1=C(C#N)C(c2ccccc2)CC(=O)N1` (configuration not stated)?
KCNQ2 inh: inactive

What do the screens show for `CCN1C(=O)C(CC(=O)Nc2ccc(F)cc2)N(CCc2ccc(OC)cc2)C1=S` (configuration not stated)?
KCNQ2 inh: -6.7*; KCNQ2 pot: -6.7

How did O=S(=O)(c1ccccc1Cl)N1CCCC1c1nc(-c2cccc(Cl)c2)no1 (configuration not stated) do in these assays?
KCNQ2 inh: -6.3*; KCNQ2 pot: -6.3

Results for CN(C(=S)Nc1ccc(F)cc1)C(c1ccccc1)c1ccccc1 ?
KCNQ2 inh: inactive

Results for O=C(NCc1ccccc1)C(=O)Nc1nc(C23CC4CC(CC(C4)C2)C3)cs1 ?
KCNQ2 inh: inactive; KCNQ2 pot: 5.5*

Results for CN(C)/C=C(\C#N)S(=O)(=O)c1ccc(Cl)cc1 ?
KCNQ2 inh: -6.8*; KCNQ2 pot: -6.8

How did Cc1cc(C)c(C2C(C#N)=C(N)Oc3n[nH]c(C)c32)cc1CN1CCCC1 (configuration not stated) do in these assays?
KCNQ2 inh: inactive

Results for COc1ccc(Nc2ccc(N3C(=O)CCCC3=O)cc2[N+](=O)[O-])cc1OC ?
KCNQ2 inh: inactive; KCNQ2 pot: 0.89

What do the screens show for `Cc1occc1C(=O)Nc1ccc2c(c1)OCCO2`?
KCNQ2 inh: inactive; KCNQ2 pot: 1.3
